According to PubChem BioAssay AID905 (National Center for Advancing Translational Sciences (NCATS), 2007):
This is one part of the list. Results filed as inconclusive are left out. Activity calls are given as the source filed them. Calls follow the shape of the dose curve; as a rule, active = well fitted curve in the direction sought with a large enough effect; inconclusive = small, poorly fitted or top-dose-only effect, or another doubt; inactive = no such curve, though single readings can be large or run the other way.

assay: Cell Viability - CRE-beta lactamase CHO cell - 24 hr assay; settings: CRE-bla CHO viability, ATP luminescence; series mostly up to 46.1 µM
From the text: NIH Molecular Libraries Screening Centers Network [MLSCN] NIH Chemical Genomics Center [NCGC] National Institutes of Environmental Health Sciences [NIEHS] National Toxicology Program [NTP] MLSCN Grant: 1X01MH079867-01 Assay Provider: Marshall W. Nirenberg, U.S. National Heart, Lung and Blood Institute NCGC Assay Overview: We have developed a 1536-well cell-based assay for quantitative high throughput screening (qHTS) against a number of cell lines to determine in vitro cytotoxicity of small molecules. This particular assay uses CRE-bla CHO cell line from Invitrogen.
NCGC Assay Protocol Summary: The CellTiter-Glo luminescent cell viability assay (Promega) is a homogeneous method to measure the number of viable cells in culture. The end point readout of this assay is based on quantitation of intracellular ATP, an indicator of metabolic activity, using the luciferase reaction. Luciferase catalyzes the oxidation of beetle Luciferin to oxyluciferin and light in the presence of ATP. The luminescent signal is proportional to amount of ATP present. Using the CellTiter-Glo luminescent cell viability assay, the amount of cellular ATP was measured in the CRE-bla CHO cell line with complete culture medium following compound treatment for 24 hours. The assay was performed in opaque white Kalypsys 1536-well plates. In the screen, tamoxifen was used as positive control. The selected compounds were measured for their ability to cause acute toxicity in the cell line, as reflected by a decrease in intracellular ATP levels, in a concentration-dependent manner. Data were normalized to the controls for basal activity (DMSO only) and 100% inhibition (100 uM tamoxifen). AC50 values were determined from concentration-response data modeled with the standard Hill equation. NCGC Assay Protocol Summary 1. Reagent; 5 uL; 2000 CHO cells/well 2. Time; overnight; 37 C incubation 3. Compounds; 23 nL; 5.9 nM to 46 uM 4. Controls; 23 nL; Tamoxifen 4.5 nM to 92 uM 5. Time; 24 hr; 37 C incubation 6. Reagent; 5 uL; CellTiter Glo reagent 7. Time; 20 min; Room Temperature 8. Detection; Luminescence; Viewlux plate reader Keywords: cell viability, cytotoxicity, CHO cell line, luminescence, MLSMR, MLSCN, NIH Roadmap, qHTS, NCGC

Compound | outcome
Cc1nn(-c2ccccc2)c2sc(C(=O)N(Cc3ccco3)C(C)C(=O)NC(C)(C)C)cc12 (stereo not given) | inactive
CCc1nc(Nc2ccc3nccnc3c2)c2oc3ccccc3c2n1 | inactive
CC1CCc2sc3nc(N4CCN(CCO)CC4)n4ncnc4c3c2C1 (stereo not given) | inactive
COc1ccc(CCNC(=O)CSc2nc(C)nc3c2oc2ccccc23)cc1OC | inactive
Cc1nc(SCC(=O)Nc2cc(C)on2)c2c3c(sc2n1)CCCC3 | inactive
